In all, about 310,000 compounds went through this assay and about 14,000 (4.5%) showed an effect of 50% or more. The effect is printed as a negative number. Many of the other results were omitted from the sample, so strong results are more common in it than they were.
biological target: human ether-à-go-go-related gene (hERG) potassium channel (human, UniProt Q12809); test: primary screen, population patch clamp on CHO cells stably expressing hERG; higher = less effect of the substance
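Further: peak tail current of the secondary pulse compared with the same well before compound.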

Sequence of human ether-à-go-go-related gene (hERG) potassium channel (Q12809 whole entry, looked up): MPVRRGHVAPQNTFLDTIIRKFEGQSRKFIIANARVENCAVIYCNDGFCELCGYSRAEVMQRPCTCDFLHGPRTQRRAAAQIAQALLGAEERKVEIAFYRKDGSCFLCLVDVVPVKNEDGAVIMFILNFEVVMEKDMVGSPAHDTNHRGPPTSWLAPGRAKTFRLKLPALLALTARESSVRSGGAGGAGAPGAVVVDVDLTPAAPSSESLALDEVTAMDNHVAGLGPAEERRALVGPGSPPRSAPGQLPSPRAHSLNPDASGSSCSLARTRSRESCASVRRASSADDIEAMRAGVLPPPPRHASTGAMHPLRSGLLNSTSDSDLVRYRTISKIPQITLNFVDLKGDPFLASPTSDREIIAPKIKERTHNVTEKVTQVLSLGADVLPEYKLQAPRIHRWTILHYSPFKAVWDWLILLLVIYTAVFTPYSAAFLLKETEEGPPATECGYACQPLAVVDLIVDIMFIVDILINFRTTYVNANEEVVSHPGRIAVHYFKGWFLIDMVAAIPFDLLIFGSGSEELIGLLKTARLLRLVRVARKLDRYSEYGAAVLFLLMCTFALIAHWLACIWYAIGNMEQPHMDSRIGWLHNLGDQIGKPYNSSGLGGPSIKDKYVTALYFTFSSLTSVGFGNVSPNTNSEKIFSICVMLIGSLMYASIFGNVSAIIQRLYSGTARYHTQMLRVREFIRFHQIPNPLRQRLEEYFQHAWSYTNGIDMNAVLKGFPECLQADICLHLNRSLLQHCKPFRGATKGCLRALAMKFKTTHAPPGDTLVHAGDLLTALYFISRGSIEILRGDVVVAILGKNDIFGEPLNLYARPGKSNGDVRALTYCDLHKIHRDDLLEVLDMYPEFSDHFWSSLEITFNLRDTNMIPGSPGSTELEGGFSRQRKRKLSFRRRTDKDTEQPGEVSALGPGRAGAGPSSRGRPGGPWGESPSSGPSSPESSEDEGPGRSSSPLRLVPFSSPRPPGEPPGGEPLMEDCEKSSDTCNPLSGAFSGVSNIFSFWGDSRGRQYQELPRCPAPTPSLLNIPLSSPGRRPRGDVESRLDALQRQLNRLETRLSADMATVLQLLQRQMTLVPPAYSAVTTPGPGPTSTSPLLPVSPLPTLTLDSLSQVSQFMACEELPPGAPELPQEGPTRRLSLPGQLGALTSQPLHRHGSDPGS

SMILES | hERG current change (%, negative = inhibition) at 10uM
Cc1nc2ccc(Cl)cc2c(=O)n1-c1ccccc1Cl | 5.06%
O=C(COc1ccc(F)cc1)Nc1ccc(-n2cnnn2)cc1 | -49.5%
C=CCN1C[C@@H](C)N(C(c2ccc(C(=O)N(CC)CC)cc2)c2cccc(OC)c2)C[C@@H]1C (stereo partly drawn) | -65.3%
O=C(COC(=O)c1cccc([N+](=O)[O-])c1)NCC1CCCO1 (stereo not drawn) | 8.06%
Cl.N=c1sccn1CC(=O)Nc1ccc(S(N)(=O)=O)cc1 | 18.2%
O=C(CCc1nnc2ccc(NCc3ccccc3Cl)nn12)NC1CCCCC1 | -7.98%
CCOC(=O)Nc1ccccc1C(=O)Nc1cc(C)cc(C)c1 | 28.9%
COc1ccccc1N1CCN(C(=O)CCCCCn2c(=O)[nH]c3ccsc3c2=O)CC1 | -24.7%
CCc1ccc(C2C(=O)c3ccccc3C2=O)cc1 | -3.18%
COc1ccc(-c2[nH]c3ccccc3c2SCCNC(=O)c2cc3ccccc3oc2=O)cc1 | -0.175%
COc1ccc(-n2c(C)nc3cc(C(=O)N4CCOCC4)ccc32)cc1 | -14.1%
C/C(CC(=O)NCc1ccc(Cl)cc1)=N\NC(=O)COc1ccc(C)cc1Br | -33.1%
CC(C)c1ccc(NC(=O)CSc2nc(=O)n(CCN3CCOCC3)c3c2CCC3)cc1 | -41.5%
Cc1cc(N2CCC(C)CC2)nc2cccc(O)c12 | -28.7%
c1cc(-c2cn(C[C@H]3CC[C@@H]([C@@H]4CC[C@H](Cn5cc(-c6ccsc6)nn5)O4)O3)nn2)cs1 | -75.5%
COc1ccc(CCNC(=O)C2CC3Cn4c(nc5ccccc54)C3N2Cc2ccccc2)cc1 (stereo not drawn) | -49.7%
CC(C(=O)N1CCc2ccccc21)N(C)CC(=O)Nc1ccc(F)cc1 (stereo not drawn) | -47.9%
CC(C)(C)n1nnnc1C(c1cccnc1)N1CCN(c2cccc(C(F)(F)F)c2)CC1.Cl (stereo not drawn) | -53.3%
Cc1ccccc1NC(=O)CN1C(=O)N/C(=C\c2ccc(N3CCOCC3)c(F)c2)C1=O | 10.8%
CCOC(=O)c1ccc(N=C2C(=S)N(c3ccc(C(=O)OCC)cc3)C(=N)N2/N=C/c2ccccc2)cc1 | -52.7%
O=C(CSc1nc2ccccc2c(=O)[nH]1)N1CCN(c2ccccc2)CC1 | 14.1%
COC(=O)c1cn(Cc2cccnc2)c(=O)c2ccccc12 | 3.15%
O=C1CCCc2c1cc(C(=O)Nc1ccc(Br)cn1)c(=O)n2-c1ccccc1 | -2.93%

SMILES | hERG current change (%, negative = inhibition) at 10uM
CCOC(=O)c1ccc(COC(=O)CNC(=O)CNC(=O)Cc2ccccc2)cc1 | -57.2%
CC(C)Cn1c(N)c(C(=O)COC(=O)COc2cccc(C(F)(F)F)c2)c(=O)n(C)c1=O | -50.9%
O=c1cc(-c2ccc(O)cc2)oc2ccccc12 | 16.1%
CC(=O)n1cc([C@H]2C=C(C(=O)NCc3ccccc3)O[C@@H](OCc3ccc(CO)cc3)C2)c2ccccc21 | 15.6%
CNP(=O)(Oc1ccccc1)OC12CC3CC(CC(C3)C1)C2 (stereo not drawn) | -2.75%
O=C(Nc1ccc(Cl)c(S(=O)(=O)N2CCOCC2)c1)[C@@H]1CCCN1C(=O)c1cccs1 | -57.6%
CCOC(=O)CC(=O)Nc1c(C)cc(C)cc1C | 4.74%
COCCC(=O)N1CCC(Oc2ccc(C(=O)NCCSC)cc2)CC1 | 13.6%
Cl.c1coc(CNc2ncnc3ccccc23)c1 | 2.88%
O=C(O)c1ccc(N2CCN(Cc3ccc4c(c3)OCO4)CC2)c([N+](=O)[O-])c1 | 17.3%
c1ccc(CCNCCOc2ccccc2)cc1 | -0.101%
Cc1ccc(-n2c(O)c(C=NCCCn3ccnc3)c(=O)[nH]c2=O)cc1 | 19.6%
CCc1ccc2ncc(S(=O)(=O)c3ccc(C)c(C)c3)c(N3CCCC3)c2c1 | 0.769%
Cc1cc(C)n(CCCN2CCC(C(=O)Nc3cccc(-c4cccc(F)c4)c3)CC2)n1 | -80.4%
CCOC(=O)C1CCN(C(=O)CSc2ccc(Cl)cc2)CC1 | -32.5%
COc1cc(/C=N/NC(=O)c2nnn(-c3nonc3N)c2C(C)C)ccc1OCc1ccc(F)cc1 | 31.1%
COCc1c(C(=O)Nc2nc(C)cs2)oc2ccccc12 | -2.57%
COc1ccccc1NC(=O)Cn1c(C)nc2c(sc(=S)n2Cc2ccco2)c1=O | -32.6%
COc1ccccc1C(=O)C1CCCN(Cc2ccc(Oc3ncccn3)cc2)C1 (stereo not drawn) | -40.6%
Fc1cccc(Cl)c1CSc1nnc(CNc2ccccc2)o1 | -21.5%
CC1CCC2(CC1)NC(=O)N(NC(=O)c1cccs1)C2=O (stereo not drawn) | 9.08%
CN(C)CCn1c(=S)[nH]c2ccc(Cl)cc2c1=O | -21.7%
Cc1ccc2c(c1)C(c1ccc(N3CCOCC3)cc1)=NNC(c1cccs1)=N2 | 1.66%

SMILES | hERG current change (%, negative = inhibition) at 10uM
COc1cccc(C2(C)NC(=O)N(CC(=O)c3cc(C)n(C4CC4)c3C)C2=O)c1 (stereo not drawn) | -35.8%
CCCCOc1ccc(-c2csc(N)n2)cc1[N+](=O)[O-] | 11.2%
COc1cccc(Nc2nc(N)c([N+](=O)[O-])c(N3CCOCC3)n2)c1 | -14.2%
CCOC(=O)N1CCC(N2CCCC(CO)(Cc3cccc(OC)c3)C2)CC1 (stereo not drawn) | -51.7%
Cn1c(=O)c(C(=O)COC(=O)c2cc(C3CC3)nc3ccccc23)c(N)n(Cc2ccccc2)c1=O | 13.8%
Cc1ccc(NC(=O)CCS(=O)(=O)c2cc3c(cc2Cl)NC(=O)CO3)cc1 | -17.4%
O=C(NCCCn1ccnc1)/C(=C\c1ccco1)NC(=O)c1ccco1 | -35.3%
Cc1ccc(S(=O)(=O)N2CCN(C(=O)Cc3ccccc3)CC2)cc1C | -2.97%
COc1ccc(C(=O)N2CCN(c3ccc([N+](=O)[O-])c(NCCc4ccc(OC)c(OC)c4)c3)CC2)cc1 | 4.2%
O=C(NCCc1cccnc1)C1CCC(=O)N(CCc2cccc(F)c2)C1 (stereo not drawn) | 7.99%
CC(=O)N1CCC2(CC1)CC(=O)c1cc(OCC(=O)N3CCOCC3)ccc1O2 | -10.6%
OCCC1CN(Cc2cnc(-c3ccccc3)s2)CCN1CCc1ccccc1 (stereo not drawn) | -71.2%
O=C(NC1CCN(Cc2ccccc2)CC1)c1cncc(Br)c1 | -64.1%
CN(Cc1cccnc1)C(=O)CNC(=O)c1ccc(Cl)cc1Cl | -17.2%
CC(=O)Nc1cccc(C(=O)NC(C)c2ccc(-n3ccnc3)cc2)c1 (stereo not drawn) | -0.474%
CCOC(=O)c1cnc2c(C)cccc2c1NCc1ccco1 | -67.9%
COc1ccc(C(=O)N2CCN(Cc3ccccc3[N+](=O)[O-])CC2)cc1.O=C(O)C(=O)O | -58.9%
COc1ccc(-c2nc(C#N)c(NCC3CCCO3)o2)cc1OC (stereo not drawn) | 6.28%
CCCCCc1n[nH]c2c1CCCC2 | 15.6%
CN(C)c1cccc2cccc(N(C)C)c12 | -3.13%
CCO[C@@H]1OC(C(=O)N2CCN(C)CC2)=C[C@H](c2ccc(C(F)(F)F)cc2)[C@H]1CCCO | -1.51%
COc1ccccc1CC(=O)Nc1ccc(C(=O)N2CCCCC2)cc1 | 2.21%
OC(COc1ccc2ccccc2c1Cl)CN1CCOCC1 (stereo not drawn) | -24.5%

SMILES | hERG current change (%, negative = inhibition) at 10uM
CCOC(=O)c1cnc2c(C)cc(Cl)cc2c1NCCCN1CCOCC1 | 1.44%
CCn1c(=O)n(CCc2ccccc2)c(=O)c2c3c(sc21)CCCC3 | 1.05%
CCOC(=O)c1cnc2c(Cl)c(Cl)ccc2c1N1CCN(C)CC1.Cl | -55.5%
O=C(CC(SCCO)c1ccc2c(c1)OCO2)c1cccs1 (stereo not drawn) | -16.7%
COc1ccc(CN2CC(C(N)=O)Oc3ccccc32)cc1F (stereo not drawn) | 3.16%
CCOc1ncccc1C(=O)NNC(=O)c1ccc(NS(=O)(=O)c2cccs2)cc1 | 13%
CCOC(=O)CN(C(=O)CSc1nnc(-c2ccc(OC)c(OC)c2)o1)c1ccc(F)cc1 | -49.6%
Cc1ccc(-n2cnnn2)cc1Cl | -18.8%
Cc1ccc(-n2c3nc(=O)[nH]c(=O)c-3cc3cc([N+](=O)[O-])ccc32)cc1 | -57.6%
Cc1nn2c(NCc3cccnc3)c3c(nc2c1-c1ccccc1)CCC3 | -34.2%
OC(COC(c1ccccc1)c1ccccc1)CN1CCN(c2ccccn2)CC1 (stereo not drawn) | -74.7%
CCCCCCCNC(=O)C1(CC2CC(c3ccc(Cl)cc3)=NO2)CCN(C(=O)c2cc(OCC)c(OCC)c(OCC)c2)CC1 (stereo not drawn) | 17.6%
CCOC(=O)c1cc(S(=O)(=O)N2CCc3ccccc32)cn1C | -0.504%
Cn1c(CN2CCCC(C(=O)c3ccc4c(c3)OCO4)C2)nc2ccccc21 (stereo not drawn) | -70.5%
CCCC1(CCC)C(=O)NC(=NCc2ccccc2)NC1=O | 12.7%
CCOc1ccc(CNC(=O)CN2C(=O)C(c3ccccc3)Oc3cccnc32)cc1 (stereo not drawn) | -3.6%
Cc1cccc(C(C)(C)C)c1OCCOCCN1CCCC1 | -20.6%
S=c1[nH]c2ccccc2n2c(=S)[nH]nc12 | 5.26%
CCOc1ccc(-c2n[nH]c(C)c2-c2ccccn2)c(O)c1 | 13.6%
COc1ccc(C(=O)Nc2ccnn2C2CCN(C(=O)c3cnsn3)CC2)cc1 | -11.5%
CCOC(=O)C1CCN(S(=O)(=O)c2ccc3[nH]c(=O)oc3c2)CC1 | -30.9%
